The text below walks through data of PubChem BioAssay (Tox21).

Where “and” joins values, the source holds several entries; their conditions need not be identical. Identical values can stand only once. Results filed as inconclusive are left out. The source holds several records for some structures; these can differ, active in one and inactive in another. Calls of active or inactive are those of the source. Unless noted, calls follow the shape of the dose curve; as a rule, active = well fitted curve in the direction sought with a large enough effect in the repeat runs; inconclusive = weak or mixed curves; inactive = no such curve, though single readings can be large; an effect the other way counts as inactive or inconclusive.

Assay [1] is described as follows: qHTS assay for identifying genotoxic compounds that show differential cytotoxicity against isogenic chicken DT40 cell lines with known DNA damage response pathways - wild type cell line (AID 743012). Also: nearly all actives have a fitted effect of over 60% in size. Also: potency is read from the fitted curve at half-maximal effect. Put shortly:
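Viability of DNA repair-proficient chicken DT40 cells was assessed by CellTiter-Glo luminescence following 40 h compound exposure at 37 C/5% CO2.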

Assay [2] can be described thus: qHTS assay for identifying genotoxic compounds that show differential cytotoxicity against isogenic chicken DT40 cell lines with known DNA damage response pathways - Rev3 mutant cell line (AID 743014). Also: nearly all actives have a fitted effect of over 55% in size. Also: potency is read from the fitted curve at half-maximal effect. On the technique in general: In qHTS, concentration-response curves come from the screen itself.
A short description of assay [3]: qHTS assay for identifying genotoxic compounds that show differential cytotoxicity against isogenic chicken DT40 cell lines with known DNA damage response pathways - Rad54/Ku70 mutant cell line (AID 743015). Also: nearly all actives have a fitted effect of over 60% in size. Also: potency is read from the fitted curve at half-maximal effect.
Assay [4] can be described thus: qHTS assay to identify small molecule antagonists of the androgen receptor (AR) signaling pathway - cell viability counter screen (AID 743033; also: nearly all actives have a fitted effect of over 45% in size).
Assay [5] is described as follows: qHTS assay to identify small molecule antagonists of the androgen receptor (AR) signaling pathway using the MDA cell line - cell viability counter screen (AID 743041; also: nearly all actives have a fitted effect of over 45% in size; also: potency is read from the fitted curve at half-maximal effect). The essentials: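 Cytotoxicity counter screen: MDA-kb2 AR-luc cells, compound + R1881, 16 h, 37C, 0% CO2; CellTiter-Fluor added at 15.5 h, fluorescence read after 30 min.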
The nature of assay [6]: qHTS assay to identify small molecule antagonists of the thyroid receptor (TR) signaling pathway - cell viability counter screen (AID 743064). Also: nearly all actives have a fitted effect of over 50% in size. Also: potency is read from the fitted curve at half-maximal effect. Put shortly: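 GH3.TRE-Luc cells, 4 h pre-plating; cpd + T3 1 nM final; 37 °C 23.5 h; CellTiter-Fluor 30 min; fluorescence read.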
Assay [7] addresses Androgen receptor (Homo sapiens) (UniProt P10275). The experiment in a line: qHTS assay to identify small molecule agonists of the androgen receptor (AR) signaling pathway (AID 743036; active = well fitted activation curve with a large enough effect in the signal ratio in the repeat runs, with a control signal flat, not every such curve was filed as active; the % refers to the signal ratio). Put shortly:
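AR-bla HEK293 cells, 2,000/well; 4 h preincubation 37C/5% CO2; compound (DMSO) 16 h at 37C; LiveBLAzer B/G FRET substrate 2 h RT; fluorescence intensity read-out.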

Assay [8] shares this target. The experiment in a line: qHTS assay to identify small molecule agonists of the androgen receptor (AR) signaling pathway using the MDA cell line (AID 743040; also: nearly all actives have a fitted effect of over 20% in size). Put shortly: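 Luciferase read-out, ONE-Glo, 30 min RT. Cells: MDA-kb2 AR-luc, MMTV promoter with AR and GR response elements. Compound exposure 16 h, 37C, 0% CO2, after 5 h pre-incubation. qHTS agonist mode.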

For assay [9] the target is unchanged. The experiment in a line: qHTS assay to identify small molecule antagonists of the androgen receptor (AR) signaling pathway using the MDA cell line (AID 743042; also: nearly all actives have a fitted effect of over 55% in size; also: potency is read from the fitted curve at half-maximal effect). Put shortly:
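MDA-kb2 breast carcinoma cells carrying MMTV-luciferase (AR/GR responsive) were co-treated with compounds and the agonist R1881 for 16 h at 37C. Inhibition read as ONE-Glo luminescence; CellTiter-Fluor fluorescence measured in parallel for cytotoxicity.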

Assay [10] can be described thus: qHTS assay to identify small molecule antagonists of the glucocorticoid receptor (GR) signaling pathway - cell viability counter screen (AID 720693). Also: nearly all actives have a fitted effect of over 55% in size.

Chain of Androgen receptor (Homo sapiens) (P10275 whole entry, looked up): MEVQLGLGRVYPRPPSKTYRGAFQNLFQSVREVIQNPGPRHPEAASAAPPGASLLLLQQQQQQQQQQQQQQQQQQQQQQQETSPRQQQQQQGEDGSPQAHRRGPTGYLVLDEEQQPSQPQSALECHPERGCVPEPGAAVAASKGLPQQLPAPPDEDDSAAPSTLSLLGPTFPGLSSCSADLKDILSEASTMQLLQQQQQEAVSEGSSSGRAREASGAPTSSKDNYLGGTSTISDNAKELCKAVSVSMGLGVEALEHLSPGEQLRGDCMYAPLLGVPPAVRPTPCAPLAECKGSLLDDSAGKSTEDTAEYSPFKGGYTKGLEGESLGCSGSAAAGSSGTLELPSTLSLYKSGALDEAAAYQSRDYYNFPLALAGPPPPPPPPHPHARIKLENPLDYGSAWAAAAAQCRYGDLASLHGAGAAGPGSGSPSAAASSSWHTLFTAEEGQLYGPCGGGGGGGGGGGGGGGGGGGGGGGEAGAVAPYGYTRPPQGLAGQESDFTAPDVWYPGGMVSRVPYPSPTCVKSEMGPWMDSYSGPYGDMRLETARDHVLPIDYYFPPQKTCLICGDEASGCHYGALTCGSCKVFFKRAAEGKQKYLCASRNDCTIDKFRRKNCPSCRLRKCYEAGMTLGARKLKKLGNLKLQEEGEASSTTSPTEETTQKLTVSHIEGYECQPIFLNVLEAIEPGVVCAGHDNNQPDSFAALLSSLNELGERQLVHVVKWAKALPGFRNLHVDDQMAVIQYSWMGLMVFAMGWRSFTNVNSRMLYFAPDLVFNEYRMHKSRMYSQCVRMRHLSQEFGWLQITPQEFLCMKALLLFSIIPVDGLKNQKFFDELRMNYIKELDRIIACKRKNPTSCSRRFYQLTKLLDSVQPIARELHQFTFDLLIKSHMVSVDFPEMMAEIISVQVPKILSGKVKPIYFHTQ

On to `CCCCN1CCCC1C(=O)Nc1c(C)cc(C)cc1C` (centres undefined), for which the Potency in assay [1] was 16.8 µM (active); in assay [2], 23.7 µM (active); in [3], 29.8 µM (active). The Potency entry in [4], in [5] and in assay [6] was “inactive” in each case.

Regarding `CCCCCC[C@@H](O)C/C=C\CCCCCCCC(=O)O`, the Potency entry in assay [1] is “inactive and 29.8 µM (active)”; in [3], “inactive and 23.7 µM (active) and 48.6 µM (active)”. Besides, the Potency result in assay [2], in assay [4], in assay [5] and in assay [6] was “inactive” each time.

As to `Cc1cc(=O)c2c(O)c3c(O)cc(=O)c4c3c3c(cc(O)c1c23)C(C)(C)C=4O`, the Potency is 0.944 µM (active) in assay [1], 1.06 µM (active) in assay [2], 1.06 µM (active) in assay [3] and 0.841 µM (active) in [6]. In addition, the Potency result in assay [4] and in assay [5] was “inactive” throughout.

On to `CCCCCCC(C)(C)C(=O)O`, for which the Potency result in assay [1], in [2], in assay [3], in [4], in [5] and in [9] was “inactive” each time. Also, the Potency entry in [6] is “inactive”. The call in assay [7] and in assay [8] was inactive.

Consider `O=C1NC(=O)c2cc([N+](=O)[O-])ccc21`, for which the Potency result in [1], in [2], in assay [3], in [4], in assay [5] and in assay [9] was “inactive” each time. The Potency result in assay [6] is “inactive”. The molecule was classed as inactive in [8].

As for `C=C(C)[C@@H]1CCC2=CCC[C@@H](C)[C@]2(C)C1`, the Potency in assay [1] is 27.3 µM (active); in assay [2], 27.3 µM (active); in assay [3], 15.4 µM (active). The Potency result in [4], in assay [5], in [9] and in assay [6] was “inactive” each time. Moreover, the molecule was classed as inactive in assay [7] and in assay [8].

On to `Cc1cccc(O)c1N`, for which the Potency entry in [10], in [4] and in assay [6] was “inactive” each time.

Consider `CC1=Nc2ccc3ccccc3c2C1(C)C`, for which the Potency result in assay [10], in [9] and in [6] was “inactive” each time. Moreover, the call in assay [7] and in [8] was inactive.

As to `CCOC(=O)/C=C/C(=O)OCC`, the Potency entry in [1], in [2], in assay [3], in assay [4] and in [5] was “inactive” throughout.

In the case of `CCOC(=O)c1ccc(C#Cc2ccc3c(c2)C(C)(C)CCS3)nc1`, the Potency in [1] is 23.7 µM (active); in assay [2] it was 29.8 µM (active); in [3], 29.8 µM (active). The Potency result in [4], in [5] and in [6] was “inactive” in each case.

As to `Nc1cccc2c1CN(C1CCC(=O)NC1=O)C2=O` (centres undefined), the Potency result in assay [1], in assay [2], in assay [3], in [4], in assay [5] and in [6] was “inactive” in each case.

Consider `CC(=O)OCCN(CCOC(C)=O)c1ccc(N=Nc2ccc([N+](=O)[O-])cc2C#N)cc1`, for which the Potency was 61.1 µM (active) in [1], 30.6 µM (active) in [2] and 30.6 µM (active) in [3]. For the same molecule, the Potency entry in assay [4] and in assay [5] was “inactive” throughout.

Take `CCOc1ccccc1O[C@H](c1ccccc1)[C@H]1CNCCO1`: the Potency in [1] was 29.8 µM (active); in assay [2] it was 26.6 µM (active); in [3], 13.3 µM (active); in assay [6], 16.8 µM (active). In addition, the Potency entry in assay [4] and in assay [5] was “inactive” in each case.

Consider `CC(=O)c1ccc([N+](=O)[O-])cc1`, for which the Potency result in assay [1], in [2], in assay [3], in assay [4], in assay [5] and in assay [6] was “inactive” each time.

Regarding `O=[N+]([O-])c1cc(C2CCCCC2)c(O)c([N+](=O)[O-])c1`, the Potency in assay [1] was 17.2 µM (active); in assay [2], 21.6 µM (active); in assay [3] it was 19.3 µM (active); in assay [5] it was 30.5 µM (active); in assay [9] it was 12.2 µM (active); in [6], 9.66 µM (active). The result in [8] was inactive.

Regarding `O=C(/C=C/c1ccc(O)c(O)c1)O[C@@H]1C[C@@](OC(=O)/C=C/c2ccc(O)c(O)c2)(C(=O)O)C[C@@H](O)[C@@H]1O`, the Potency entry in assay [2], in assay [3], in [4], in assay [5] and in assay [6] was “inactive” in each case.

Consider `C1C[C@@H]2[C@H]3CC[C@H](C3)[C@@H]2C1`, for which the Potency result in assay [2], in assay [4], in assay [5] and in [6] was “inactive” throughout.

On to `CC(C)C=O`, for which the Potency result in assay [4], in [5] and in assay [6] was “inactive” throughout.

For the molecule `C[C@@H](O)[C@H]1C(=O)N2C(C(=O)O)=C([C@H]3CCCO3)S[C@H]12`, the Potency entry in [2], in assay [3], in [4], in assay [5], in assay [9] and in assay [6] was “inactive” each time. Moreover, the molecule was called inactive in [7] and in assay [8].

On to `C/C=C/C=C/C=O`, for which, in [2], the Potency is 54.1 µM (active). For the same molecule, the Potency result in assay [4], in assay [5], in assay [9] and in assay [6] was “inactive” throughout. The call in assay [8] was inactive.

As to `CCCCCC#CC(=O)OC`, the Potency result in assay [2], in [4] and in assay [5] was “inactive” throughout.

As to `COC(=O)C1=C(C)NC(C)=C(C(=O)O[C@@H]2CCCN(Cc3ccccc3)C2)[C@@H]1c1cccc([N+](=O)[O-])c1`, the Potency in assay [1] was 13.3 µM (active); in [2], 21.1 µM (active); in assay [3] it was 13.3 µM (active); in assay [6] it was 26.6 µM (active).

Consider `CCN(CC)CCNC(=O)COc1ccc(OC)cc1`, for which the Potency result in assay [1], in assay [3], in [4], in assay [5] and in assay [6] was “inactive” throughout.

Consider `O=C1c2ccccc2C(=O)C1(O)O`, for which the Potency was 24.5 µM (active) in assay [2] and 27.4 µM (active) in assay [3]. In addition, the Potency entry in assay [5] was “inactive”.
